T cruzi growth-1 – blocks T. cruzi growth in NIH3T3 culture; inhibition, % at 8.34 µM; T. cruzi beta-gal in NIH3T3, GalScreen luminescence, 90 h; AID 624255; 5.9% of 77,000 active;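 active = mean inhibition above about 93%, with at least 55% of replicates each passing it, limit read from the data, passing the limit was not always enough; inconclusive = only one of those two conditions holds; inactive = neither condition holds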
C diff growth – blocks growth of Clostridium difficile; Clostridium difficile clinical isolate growth, OD600, 24 h; active compounds read low; growth activity, negative = inhibition, % at 16 µg/mL (by protocol); AID 1259249; 0.25% of 86,000 active;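 active = mean growth activity at or below -80% and every replicate also at or below -80%; inconclusive = mean at or below -80% but some replicate above -80%; inactive = mean growth activity above -80%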;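 also: 0% = DMSO wells and -100% = levofloxacin 16 µg/mL wells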
Pf Dd2 growth – blocks growth of Plasmodium falciparum Dd2 parasites | 2.3% of 94,000 active | AID 1159554 | P. falciparum Dd2 growth, SYBR Green, 72 h; active compounds read low | activity change, % at 10 µM; in the data active = activity change below about -80%; inconclusive = no clear call, values can overlap the other calls
T cruzi growth-2 – inhibitors of T. cruzi proliferation | shares compounds with T cruzi growth-1 | T. cruzi beta-gal in NIH3T3, GalScreen luminescence, 90 h | inhibition, % at 8.35 µM | 72% of 5,600 active;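 active = mean replicate inhibition above about 95% and at least 55% of replicates individually reaching it, limit read from the data; inconclusive = only one of the two criteria is met; inactive = neither criterion is met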
T cruzi growth-3 – inhibitors of T. cruzi proliferation. shares compounds with T cruzi growth-1. AID 651740. inhibition, % at 2.09 µM. 21% of 5,600 active. T. cruzi beta-gal in NIH3T3, GalScreen luminescence, 90 h;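 active = mean inhibition above about 95%, with at least 55% of replicates also reaching it, limit read from the data; inconclusive = meets just one of the two conditions; inactive = meets neither condition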;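 also: plate controls were neutral control median for no effect and positive control median for full effect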
NIH3T3 tox – NIH/3T3 (mouse) viability loss; shares compounds with T cruzi growth-1; NIH/3T3 viability, CellTiter-Glo ATP luminescence, 90 h; cytotoxicity (signal decrease), % at 8.35 µM; 14% of 5,600 active;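 active = mean signal decrease across replicates above about 35% based on untreated-well scatter, with enough replicates individually passing, limit read from the data; inconclusive = no rule stated though some were filed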;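 also: 0% = median of neutral control wells and 100% = median of positive control wells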
NIH3T3 tox 2 – kills mouse NIH/3T3 fibroblasts. shares compounds with T cruzi growth-1. NIH/3T3 viability, CellTiter-Glo ATP luminescence, 90 h. 56% of 5,600 active. inhibition, % at 24.9 µM;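 active = mean loss of cell viability signal at or above a set limit, and enough replicates individually reaching it; inconclusive = meets only the mean limit or only the replicate share; inactive = meets neither condition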;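 also: 0% = median of neutral control wells and 100% = median of positive control wells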
* hit, by the source's call; ? = inconclusive; nt = no result given. The list is not random: actives were taken first. Their share in the collection is about 6.7%.

SMILES	T cruzi growth-1	C diff growth	Pf Dd2 growth	T cruzi growth-2	T cruzi growth-3	NIH3T3 tox	NIH3T3 tox 2
Cc1ccc(S(=O)(=O)N(C)C[C@@H]2Oc3cc(C4=CCCC4)ccc3S(=O)(=O)N([C@H](C)CO)C[C@H]2C)cc1	nt	0	-73	nt	nt	nt	nt
C[C@H](CO)N1C[C@H](C)[C@@H](CN(C)C(=O)C2CCCCC2)Oc2ncc(C#Cc3cccc(F)c3)cc2C1=O	117*	nt	-72	104*	64	9	77*
Cn1cnc(CCNC(=O)C[C@@H]2CC[C@H]3[C@@H](COC[C@H](O)CN3C(=O)C3CC3)O2)c1	12	5	4	nt	nt	nt	nt
CC(C)NC(=O)Nc1ccc2c(c1)CC(=O)N([C@@H](C)CO)C[C@H](C)[C@@H](CN(C)C(=O)Nc1ccc(C(F)(F)F)cc1)O2	-29	3	-18	nt	nt	nt	nt
C[C@@H]1CN([C@H](C)CO)C(=O)Cc2cc(NC(=O)NC3CCCCC3)ccc2O[C@@H]1CN(C)S(=O)(=O)c1ccccc1	-11	3	-10	nt	nt	nt	nt
Cc1noc(C)c1NC(=O)N1C[C@H](O)COC[C@H]2O[C@H](CC(=O)NCC3CC3)CC[C@@H]21	-47	-4	nt	nt	nt	nt	nt
Cc1ccc(S(=O)(=O)N[C@@H]2CC[C@@H](CC(=O)NC3CCCCC3)O[C@H]2CO)cc1	-26	-1	1	nt	nt	nt	nt
C[C@H](CO)N1C[C@H](C)[C@@H](CN(C)S(=O)(=O)c2ccccc2F)Oc2cc(C#Cc3cccc(F)c3)ccc2S1(=O)=O	107*	13	-70	99*	116*	26	43*
COc1ccc(NC(=O)Nc2ccc3c(c2)C(=O)N([C@H](C)CO)C[C@@H](C)[C@H](CN(C)S(=O)(=O)c2ccc(C)cc2)OCCCC[C@@H](C)O3)cc1	nt	nt	-75	nt	nt	nt	nt
COc1ccc(NC(=O)Nc2ccc3c(c2)C(=O)N([C@@H](C)CO)C[C@@H](C)[C@H](CN(C)C(=O)C2CCCCC2)OCCCC[C@@H](C)O3)cc1	?	-6	-25	?	16	-4	-2
Cc1ccc(S(=O)(=O)N(C)C[C@H]2OCCCC[C@@H](C)Oc3ccc(NC(=O)NC4CCCCC4)cc3C(=O)N([C@@H](C)CO)C[C@@H]2C)cc1	83	-5	?	nt	nt	nt	nt
Cc1ccc(S(=O)(=O)N[C@@H]2C=C[C@H](CC(=O)O)O[C@H]2CO)cc1	-33	5	3	nt	nt	nt	nt
CCCC#Cc1ccc([C@@H]2[C@H](C#N)N(C(=O)C3CC3)[C@H]2CO)cc1	98*	18	-30	107*	108*	18	7
C[C@H](CO)N1C[C@H](C)[C@H](CN(C)S(=O)(=O)c2ccc(Cl)cc2)OCCCC[C@H](C)Oc2ccc(NC(=O)Nc3cccc4ccccc34)cc2C1=O	98*	-3	-22	111*	102*	26	?
C[C@H](CO)N1C[C@H](C)[C@H](CN(C)Cc2cncnc2)Oc2cc(/C=C/c3ccccc3)ccc2S1(=O)=O	75	1	-45	nt	nt	nt	nt
O=C(C[C@@H]1C=C[C@@H](NC(=O)c2cccnc2)[C@H](CO)O1)NCc1ccc(Cl)c(Cl)c1	-11	nt	-9	nt	nt	nt	nt
Cc1ccc(S(=O)(=O)N(C)C[C@@H]2OCCCC[C@@H](C)Oc3ccc(NC(=O)Nc4ccccc4)cc3C(=O)N([C@H](C)CO)C[C@H]2C)cc1	109*	17	-85*	109*	108*	7	24
Cc1ccc(S(=O)(=O)Nc2ccc3c(c2)C(=O)N([C@@H](C)CO)C[C@@H](C)[C@@H](CN(C)Cc2ccc(Cl)c(Cl)c2)OCCCC[C@@H](C)O3)cc1	76	nt	-39	nt	nt	nt	nt
O=C(c1cccnc1)N1CC(=O)N2[C@@H](CO)[C@H](c3ccc(-c4cccnc4)cc3)[C@@H]2C1	nt	-4	37	nt	nt	nt	nt
C[C@H]1CN([C@@H](C)CO)S(=O)(=O)c2ccc(C#Cc3cccc(F)c3)cc2O[C@H]1CN(C)C	-26	5	-71	nt	nt	nt	nt
COc1ccc2c3c(n(C)c2c1)[C@@H](CO)NCC31CCN(Cc2ccncc2)CC1	nt	8	-69	nt	nt	nt	nt
CCCNC(=O)N1[C@H](CO)[C@@H](c2ccccc2)[C@H]1CNC(=O)c1ccc(F)cc1	73	-9	11	nt	nt	nt	nt
COc1cccc(S(=O)(=O)N[C@H]2C=C[C@H](CC(=O)NCc3ccncc3)O[C@H]2CO)c1	nt	-1	16	nt	nt	nt	nt
N#C[C@@H]1[C@@H](c2ccc(C#Cc3cccc(F)c3)cc2)[C@H](CO)N1C(=O)C1CCCC1	97*	4	-32	100*	101*	16	79*
COc1ccc(S(=O)(=O)N(C)C[C@H]2OCCCC[C@H](C)Oc3ccc(NS(=O)(=O)c4ccccc4)cc3C(=O)N([C@@H](C)CO)C[C@@H]2C)cc1	93	-3	nt	nt	nt	nt	nt
SMILES	T cruzi growth-1	C diff growth	Pf Dd2 growth	T cruzi growth-2	T cruzi growth-3	NIH3T3 tox	NIH3T3 tox 2
C[C@@H]1CCCCO[C@H](CN(C)S(=O)(=O)c2cccs2)[C@H](C)CN([C@@H](C)CO)C(=O)c2cc(NC(=O)Nc3cccc4ccccc34)ccc2O1	19	nt	-54	nt	nt	nt	nt
C/C=C/c1ccccc1[C@H]1[C@@H](CO)N(C(=O)Nc2ccccc2F)[C@H]1C#N	nt	16	2	nt	nt	nt	nt
C[C@@H]1CN([C@H](C)CO)C(=O)c2cc(NC(=O)Nc3ccc4c(c3)OCO4)ccc2O[C@@H]1CN(C)S(=O)(=O)c1cccs1	-11	3	8	nt	nt	nt	nt
C[C@H](CO)N1C[C@H](C)[C@H](CN(C)S(=O)(=O)c2ccc(Cl)cc2)OCCCC[C@H](C)Oc2ccc(NS(=O)(=O)c3ccccc3)cc2C1=O	?	-7	-56	99*	87	-4	-15
C[C@@H]1CCCCO[C@@H](CN(C)Cc2ccc(C(F)(F)F)cc2)[C@H](C)CN([C@H](C)CO)C(=O)c2cc(NC(=O)Nc3ccc(F)cc3)ccc2O1	110*	nt	9	92	108*	10	57*
Cc1noc(C)c1NC(=O)Nc1ccc2c(c1)C(=O)N([C@H](C)CO)C[C@H](C)[C@H](CN(C)C(=O)Cc1ccccc1)OCCCC[C@H](C)O2	106*	-3	-3	35	23	-8	-13
CC=Cc1ccc2n(c1=O)C[C@H]1[C@H](CO)[C@@H](C(=O)NC3CCCC3)N(CCC)[C@@H]21 (mixture of isomers)	nt	-3	-12	nt	nt	nt	nt
C[C@@H]1CN([C@@H](C)CO)C(=O)c2cccc(NC(=O)c3nc4ccccc4s3)c2O[C@@H]1CN(C)Cc1ccc(Oc2ccccc2)cc1	70	7	-76	nt	nt	nt	nt
N#Cc1ccc(-c2ccc3c(c2)[C@@H]2[C@@H](CCN2C(=O)C2CC2)[C@@H](CO)N3)cc1	104*	2	6	107*	85	-3	35*
Cc1noc(C)c1S(=O)(=O)Nc1ccc2c(c1)C(=O)N([C@H](C)CO)C[C@@H](C)[C@@H](CN(C)Cc1ccc(C(F)(F)F)cc1)OCCCC[C@H](C)O2	87	nt	-41	nt	nt	nt	nt
Cc1cccc(-c2ccc([C@@H]3[C@@H](CO)N4CCCCN(S(=O)(=O)c5cccs5)C[C@@H]34)cc2)c1	115*	1	13	106*	32	44*	70*
C[C@@H]1CN([C@H](C)CO)C(=O)c2cc(NS(=O)(=O)c3ccc(Cl)cc3)ccc2O[C@@H](C)CCCCO[C@@H]1CN(C)S(=O)(=O)c1ccc(Cl)cc1	?	2	-73	100*	112*	-13	?
C[C@H](O)C#Cc1ccc2c(c1)O[C@@H](CN(C)Cc1ccc(-c3ccccc3)cc1)[C@H](C)CN([C@H](C)CO)S2(=O)=O	60	1	-72	nt	nt	nt	nt
